Inconclusive results are not listed. Some compounds were tested as several samples or in several runs, with calls that do not always agree. The source made the active and inactive calls. Rule for the calls: active = hit-call score of the fitted dose curve at least 0.9, where 1 is the maximum; inconclusive = response in the unintended direction; inactive = score below 0.9.
target: Cellular tumor antigen p53 (Homo sapiens) (UniProt P04637); experiment: TOX21_p53_BLA_p3_ratio: Tox21 HCT-116 p53 Agonism Beta-lactamase Assay, Ratio, Phase 3 (AID 2283596)
Text: TOX21_p53_BLA_p3 is a cell-based, single-readout assay that uses HCT116, a human intestinal cell line, […] in a 1536-well plate.TOX21_p53_BLA_p3_ratio is an assay readout measuring reporter gene via receptor activity and designed using inducible reporter (beta lactamase induction) detected with GAL4 b-lactamase reporter gene. The signal is derived from the ratio of cleaved (ch2) to uncleaved (ch1) reporter gene substrate used as the measure of target activity.Data from the assay component TOX21_p53_BLA_p3_ratio was analyzed into 1 assay endpoint. This assay endpoint, TOX21_p53_BLA_p3_ratio, was analyzed in the positive analysis fitting direction relative to DMSO as the negative control and baseline of activity. Using a type of inducible reporter, gain-of-signal activity can be used to understand changes in the reporter gene as they relate to the gene TP53. Furthermore, this assay endpoint can be referred to as a primary readout, because this assay has produced multiple assay endpoints where this ratio serves a reporter gene function to understand target activity. To generalize the intended target to other relatable targets, this assay endpoint is annotated to the DNA binding intended target family, where the subfamily is tumor suppressor.
Thawing Method: Place 14 mL of pre-warmed thaw medium into a 15 mL of conical tub. Remove the vial of cells to be thawed from liquid nitrogen and thaw rapidly by placing at 37C in a water bath with gentle agitation for 1-2 minutes. Decontaminate the vial by wiping with 70% ethanol before opening in a biological safety cabinet. Transfer the vial contents drop-wise into 14 mL of thaw medium in a sterile 15-mL conical tub. Centrifuge cells at 900 rpm for 4 minutes and resuspend in thaw medium. Transfer contents to the T75 tissue culture flask containing Thaw Medium and place flask in a humidified 37C/5% CO2 incubator. Switch to growth medium at first passage.Propagation Method: Aspirate medium, rinse once in DPBS, add 0.25% Trypsin/EDTA and swirl to coat the cell evenly. Add an equal volume of Growth Medium to inactivate Trypsin after 2-3 minutes incubation at 37C. Centrifuge cells at 900 rpm for 4 minutes and resuspend in growth medium. Cell should be passage or fed at least twice a week.Assay Protocol: Harvest cells from culture in growth medium and resuspend in assay medium. 2.2 Dispense 4000 cells/5 uL/well into 1536-well black/clear bottom plates using a Multidrop dispenser. After the cells were incubated at 37C for 5 hours, 23 nL of compounds dissolved in DMSO were transferred to the assay plate by a PinTool resulting in a 217-fold dilution. Incubate the plates for 16 hours at 37C, 5% CO2. Add 1 uL of 6X LiveBLAzer FRET B/G (CCF4-AM) Substrate Mixture to each well using a BioRAPTR dispenser and incubate the plates at room temperature for 2 hours. Measure fluorescence intensity at 460 and 530 nm emission and 405 nm excitation by an Envision detector. Data is expressed as the ratio of 460nm/530nm emissions. Add 4 uL of Cell-titer Glo to each well using BioRAPTR and incubate the plates at room temperature for 2 hours. Measure fluorescence intensity by a VewLux plate reader.

Chain of Cellular tumor antigen p53 (Homo sapiens) (P04637 whole entry, looked up, the tested form may be a part): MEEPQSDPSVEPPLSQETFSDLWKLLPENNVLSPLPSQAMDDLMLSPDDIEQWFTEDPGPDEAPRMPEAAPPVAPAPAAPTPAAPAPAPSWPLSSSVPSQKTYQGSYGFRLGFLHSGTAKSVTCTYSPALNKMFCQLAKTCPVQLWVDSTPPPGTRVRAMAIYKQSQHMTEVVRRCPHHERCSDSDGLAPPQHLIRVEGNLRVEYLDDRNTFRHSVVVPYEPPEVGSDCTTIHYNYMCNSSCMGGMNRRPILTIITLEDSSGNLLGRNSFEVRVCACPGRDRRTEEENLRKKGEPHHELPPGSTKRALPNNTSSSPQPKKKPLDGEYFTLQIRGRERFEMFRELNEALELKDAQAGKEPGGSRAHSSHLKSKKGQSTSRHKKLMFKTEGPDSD

Structure (SMILES)	outcome	AC50
CCNC(=S)NCC	inactive	
CCC(C)(C)C1CCC(OC)CC1 (stereo not given)	inactive	
CC(C)Cc1ccc(C(C)C(=O)O)cc1 (stereo not given)	inactive	
CC(C)=CC(=O)O	inactive	
[Na+]	inactive	
CC(C)(C)C1CCC(O)CC1 (stereo not given)	inactive	
C/C=C(\C)C(=O)OC/C=C(\C)CCC=C(C)C	inactive	
c1ccc(Cc2ccccc2)cc1	inactive	
CC(C)Cc1ccccc1	inactive	
CCCCN(CCO)CCO	inactive	
CC(CCO)CC(C)(C)C (stereo not given)	inactive	
CCCCCCC(O)CCOC(C)=O (stereo not given)	inactive	
Nc1ccn([C@H]2CC[C@@H](CO)O2)c(=O)n1	inactive	
CCCCCCCC1CCCC1=O (stereo not given)	inactive	
CCCCC(CC)COCCO (stereo not given)	inactive	
CCC(C)(C)C1CCC(=O)CC1	inactive	
ClCCOCCOCCCl	inactive	
O=c1cc(-c2ccc(O)cc2)oc2cc(O)cc(O)c12	inactive	14.6 µM (active)
CCCCCCC(C)O (stereo not given)	inactive	
CCCCN(CCCC)CCCCCCN(CCCC)CCCC	inactive	

Structure (SMILES)	outcome	AC50
CCOC(=O)C=Cc1ccccc1	inactive	
CCC(C)(C)c1cc(O)c(C(C)(C)CC)cc1O	inactive	
CCCCC(CC)COC(=O)COc1ccc(Cl)cc1C (stereo not given)	inactive	
O=C(O)c1cc(C(=O)O)c(C(=O)O)cc1C(=O)O	inactive	
C=C(C)C(=O)OCCN(C)C	inactive	
NC(=O)c1cccnc1	inactive	
CCCCCCCCCCCCS	inactive	
CCOC(=O)CCCCCCCCC(=O)OCC	inactive	
C=CC(C)(CCC=C(C)C)OC(=O)CC (stereo not given)	inactive	
O=C(OCc1ccccc1)c1ccccc1O	inactive	
CCCCCCOc1ccc(O)cc1		36.3 µM (active)
CCCCCCCCCOS(=O)(=O)O	inactive	
CC1=CC(=O)[C@H]2C[C@@H]1C2(C)C	inactive	
CCC(C)COC(=O)CC(C)C (stereo not given)	inactive	
C=CCS(=O)(=O)O	inactive	
CCCCOCCOCCO	inactive	
CC(C)(O)CCc1ccccc1	inactive	
COc1ccccc1NC(=O)CC(C)=O	inactive	
CCCCCCCC(=O)N(C)C	inactive	

— PubChem BioAssay (EPA / NIEHS)
